From ChEMBL document CHEMBL3988442, “University of Dundee, Small-Polar-MMV Screening Library” (2021)
For some of these results: Results with a measured potency or affinity are listed apart.

Assays:
Parameters in all cases: scale not given: direction of the effect not stated beside the values
[1] = target: Protein translocase subunit SecA (Escherichia coli (strain K12)) (UniProt P10408); test: Assay to Identify E. coli SecA ATPase Inhibitors; type: functional; settings: 30 µM
[2] = target: T1, Ubiquitin-activating enzyme e1, putative (Leishmania donovani (strain BPK282A1)) (UniProt E9BSI1); test: Leishmania donovani Ubiquitin Activating Enzyme (LdE1); type: functional; settings: 30 µM
T1 sequence (whole entry): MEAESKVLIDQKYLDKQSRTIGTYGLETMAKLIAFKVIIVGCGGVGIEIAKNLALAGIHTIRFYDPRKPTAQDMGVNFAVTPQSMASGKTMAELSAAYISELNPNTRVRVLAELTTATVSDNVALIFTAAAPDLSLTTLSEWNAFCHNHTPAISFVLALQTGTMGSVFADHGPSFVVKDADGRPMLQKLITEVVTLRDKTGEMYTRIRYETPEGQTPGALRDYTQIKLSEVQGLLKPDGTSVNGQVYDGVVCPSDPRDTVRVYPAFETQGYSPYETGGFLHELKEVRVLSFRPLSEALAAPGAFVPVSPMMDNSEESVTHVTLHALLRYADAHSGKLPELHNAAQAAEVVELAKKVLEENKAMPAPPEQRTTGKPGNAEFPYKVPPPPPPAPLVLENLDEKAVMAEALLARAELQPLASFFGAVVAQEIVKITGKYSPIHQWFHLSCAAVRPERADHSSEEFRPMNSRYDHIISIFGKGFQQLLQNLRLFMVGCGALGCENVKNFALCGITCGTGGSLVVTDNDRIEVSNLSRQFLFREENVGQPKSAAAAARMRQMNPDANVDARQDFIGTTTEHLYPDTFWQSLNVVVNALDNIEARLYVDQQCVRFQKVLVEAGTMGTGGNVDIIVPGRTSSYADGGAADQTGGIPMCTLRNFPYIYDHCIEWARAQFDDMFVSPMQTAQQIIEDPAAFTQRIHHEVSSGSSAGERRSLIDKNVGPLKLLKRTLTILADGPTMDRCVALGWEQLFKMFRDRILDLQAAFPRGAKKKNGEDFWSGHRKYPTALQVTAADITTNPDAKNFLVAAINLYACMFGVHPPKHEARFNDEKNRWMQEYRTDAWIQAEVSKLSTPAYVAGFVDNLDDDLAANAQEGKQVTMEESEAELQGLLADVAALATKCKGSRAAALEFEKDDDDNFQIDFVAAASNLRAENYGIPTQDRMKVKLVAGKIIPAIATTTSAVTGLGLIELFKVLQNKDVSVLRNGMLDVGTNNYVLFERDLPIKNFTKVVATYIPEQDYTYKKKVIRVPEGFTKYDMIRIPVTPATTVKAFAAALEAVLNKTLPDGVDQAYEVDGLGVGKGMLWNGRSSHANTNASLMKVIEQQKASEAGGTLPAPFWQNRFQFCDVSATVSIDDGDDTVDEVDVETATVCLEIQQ

[3] = target: AMP-activated protein kinase, AMPK (Homo sapiens) (UniProt P54646+O43741+P54619+Q9UGJ0+Q9Y478+Q13131+Q9UGI9); test: AMP-dependent Kinase enzyme assay. An in vitro enzyme assay that detects ADP turnover that is directly proportional to AMPK activity. This uses naive AMPK that is activated during the assay with MK-8722; type: functional; settings: 30 µM
[4] = target: Sialic acid-binding Ig-like lectin 9 (Homo sapiens) (UniProt Q9Y336); test: Hs-Siglec9 ALPHAscreen SOP 20170721; settings: 10 µM
Trypanosoma cruzi = test: Trypanosoma cruzi phosphomannomutase and mannose-1-phosphate guanylyltransferase assay; type: functional; settings: 10 µM
[5] = target: T2, Arginase-2, mitochondrial (Homo sapiens) (UniProt P78540); test: in vitro enzyme assay to detect the production of urea directly proportional to the activity of Arginase II; type: functional; settings: 33.3 µM; also: in the data most compounds retested in dose-response had high values
T2 sequence (whole entry): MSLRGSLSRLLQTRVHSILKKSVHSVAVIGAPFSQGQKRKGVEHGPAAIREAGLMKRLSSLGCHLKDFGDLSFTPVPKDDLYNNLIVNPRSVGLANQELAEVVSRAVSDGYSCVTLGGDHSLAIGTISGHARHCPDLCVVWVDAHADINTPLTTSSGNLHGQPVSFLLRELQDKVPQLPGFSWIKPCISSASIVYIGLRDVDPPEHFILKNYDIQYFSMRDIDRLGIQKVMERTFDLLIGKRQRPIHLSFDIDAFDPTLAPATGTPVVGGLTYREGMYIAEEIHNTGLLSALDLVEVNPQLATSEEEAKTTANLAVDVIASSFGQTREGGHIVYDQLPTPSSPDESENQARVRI

[6] = target: T3, Proteasome subunit beta (Trypanosoma cruzi) (UniProt O96673); test: Trypanosoma cruzi proteasome chymotrypsin-like activity (TcProtChymo) assay.; also: in the data most compounds retested in dose-response had high values; type: functional; settings: 9.37 µM
T3 sequence (whole entry): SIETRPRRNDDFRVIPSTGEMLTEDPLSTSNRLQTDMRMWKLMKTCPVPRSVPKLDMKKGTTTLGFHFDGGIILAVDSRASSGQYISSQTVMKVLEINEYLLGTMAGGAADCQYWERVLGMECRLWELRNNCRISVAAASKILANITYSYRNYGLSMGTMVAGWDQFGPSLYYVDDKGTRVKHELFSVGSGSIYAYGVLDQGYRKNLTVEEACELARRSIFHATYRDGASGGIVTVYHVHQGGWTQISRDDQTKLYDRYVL

Homo sapiens = organism: Homo sapiens; test: To identify inhibition of the IFN signalling (Jak-Stat) pathway via expression of an eGFP reporter gene under the control of an IFN-stimulated response element (ISRE) containing MxA promoter.; type: functional; settings: 30 µM
[7] = target: T4, Tyrosyl-tRNA synthetase, putative (Trypanosoma cruzi (strain CL Brener)) (UniProt Q4DSP6); test: Trypanosoma cruzi tyrosyl tRNA synthetase (TcYRS) _High Tyrosine SOP; type: functional; settings: 30 µM; also: in the data most compounds retested in dose-response had high values
T4 sequence (whole entry): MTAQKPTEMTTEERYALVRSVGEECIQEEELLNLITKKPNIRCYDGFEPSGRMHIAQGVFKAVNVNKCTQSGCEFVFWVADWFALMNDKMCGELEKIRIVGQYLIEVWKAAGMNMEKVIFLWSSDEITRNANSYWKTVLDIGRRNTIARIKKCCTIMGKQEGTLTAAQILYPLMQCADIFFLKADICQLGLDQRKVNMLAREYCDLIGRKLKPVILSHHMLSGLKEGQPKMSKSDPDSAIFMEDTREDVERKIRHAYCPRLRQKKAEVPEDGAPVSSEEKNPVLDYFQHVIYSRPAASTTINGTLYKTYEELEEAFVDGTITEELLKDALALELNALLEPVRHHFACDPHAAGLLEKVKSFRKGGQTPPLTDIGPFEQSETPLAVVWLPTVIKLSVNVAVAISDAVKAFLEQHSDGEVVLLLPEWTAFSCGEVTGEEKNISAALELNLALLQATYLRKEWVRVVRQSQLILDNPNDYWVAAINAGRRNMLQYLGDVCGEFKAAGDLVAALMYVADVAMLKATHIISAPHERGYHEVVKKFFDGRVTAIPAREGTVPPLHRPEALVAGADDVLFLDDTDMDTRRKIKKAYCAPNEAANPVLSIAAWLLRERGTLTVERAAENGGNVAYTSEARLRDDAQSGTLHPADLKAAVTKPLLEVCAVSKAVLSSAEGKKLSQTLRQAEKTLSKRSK

[8] = target: T4, Tyrosyl-tRNA synthetase, putative (Trypanosoma cruzi (strain CL Brener)); test: Trypanosoma cruzi tyrosyl tRNA synthetase (TcYRS) SOP; type: functional; settings: 30 µM
[9] = target: Chromo domain-containing protein 1 (Saccharomyces cerevisiae (strain ATCC 204508 / S288c) (Baker's yeast)) (UniProt P32657); test: ScCHD-1 Enzyme Inhibition Assay; type: functional; settings: 30 µM; also: in the data most compounds retested in dose-response had high values
Chain of Chromo domain-containing protein 1 (Saccharomyces cerevisiae (strain ATCC 204508 / S288c) (Baker's yeast)) (P32657 whole entry, the tested form may be a part): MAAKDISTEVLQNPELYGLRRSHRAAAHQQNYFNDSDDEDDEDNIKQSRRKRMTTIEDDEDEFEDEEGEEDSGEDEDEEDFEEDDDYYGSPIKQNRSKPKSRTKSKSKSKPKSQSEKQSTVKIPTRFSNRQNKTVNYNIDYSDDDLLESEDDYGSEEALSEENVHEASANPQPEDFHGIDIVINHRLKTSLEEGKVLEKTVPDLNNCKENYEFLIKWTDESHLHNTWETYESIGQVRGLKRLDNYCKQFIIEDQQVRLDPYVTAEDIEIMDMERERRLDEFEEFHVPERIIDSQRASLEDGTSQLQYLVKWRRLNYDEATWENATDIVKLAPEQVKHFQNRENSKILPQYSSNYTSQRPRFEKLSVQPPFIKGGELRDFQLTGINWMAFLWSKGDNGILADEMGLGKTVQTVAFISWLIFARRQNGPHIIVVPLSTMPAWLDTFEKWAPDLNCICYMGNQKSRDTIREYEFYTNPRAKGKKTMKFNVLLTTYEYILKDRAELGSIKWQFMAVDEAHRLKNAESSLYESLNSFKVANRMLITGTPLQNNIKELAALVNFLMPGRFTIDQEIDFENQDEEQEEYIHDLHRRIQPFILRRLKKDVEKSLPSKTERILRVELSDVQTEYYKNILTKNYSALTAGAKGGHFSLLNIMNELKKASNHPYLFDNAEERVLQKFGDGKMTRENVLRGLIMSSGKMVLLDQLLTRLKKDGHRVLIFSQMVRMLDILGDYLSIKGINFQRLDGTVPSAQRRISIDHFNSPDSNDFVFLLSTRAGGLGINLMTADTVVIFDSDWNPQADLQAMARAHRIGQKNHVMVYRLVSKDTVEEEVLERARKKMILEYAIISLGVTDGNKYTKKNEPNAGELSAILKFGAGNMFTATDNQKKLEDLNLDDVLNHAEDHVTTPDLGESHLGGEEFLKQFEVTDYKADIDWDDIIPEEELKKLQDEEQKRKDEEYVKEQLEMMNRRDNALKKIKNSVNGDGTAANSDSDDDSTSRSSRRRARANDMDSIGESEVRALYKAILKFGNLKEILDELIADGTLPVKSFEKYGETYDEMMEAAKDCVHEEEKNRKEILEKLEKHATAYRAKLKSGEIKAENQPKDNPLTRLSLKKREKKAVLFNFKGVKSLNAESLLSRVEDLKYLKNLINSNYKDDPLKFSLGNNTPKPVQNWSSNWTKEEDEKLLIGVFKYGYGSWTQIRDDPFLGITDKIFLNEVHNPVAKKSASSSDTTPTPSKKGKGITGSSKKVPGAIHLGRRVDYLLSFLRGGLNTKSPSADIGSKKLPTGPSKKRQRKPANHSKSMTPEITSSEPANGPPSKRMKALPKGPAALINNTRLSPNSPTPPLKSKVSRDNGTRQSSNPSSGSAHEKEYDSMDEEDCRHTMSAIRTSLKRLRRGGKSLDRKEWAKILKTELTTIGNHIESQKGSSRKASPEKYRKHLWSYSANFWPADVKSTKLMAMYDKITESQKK

Chain of Sialic acid-binding Ig-like lectin 9 (Homo sapiens) (Q9Y336 whole entry): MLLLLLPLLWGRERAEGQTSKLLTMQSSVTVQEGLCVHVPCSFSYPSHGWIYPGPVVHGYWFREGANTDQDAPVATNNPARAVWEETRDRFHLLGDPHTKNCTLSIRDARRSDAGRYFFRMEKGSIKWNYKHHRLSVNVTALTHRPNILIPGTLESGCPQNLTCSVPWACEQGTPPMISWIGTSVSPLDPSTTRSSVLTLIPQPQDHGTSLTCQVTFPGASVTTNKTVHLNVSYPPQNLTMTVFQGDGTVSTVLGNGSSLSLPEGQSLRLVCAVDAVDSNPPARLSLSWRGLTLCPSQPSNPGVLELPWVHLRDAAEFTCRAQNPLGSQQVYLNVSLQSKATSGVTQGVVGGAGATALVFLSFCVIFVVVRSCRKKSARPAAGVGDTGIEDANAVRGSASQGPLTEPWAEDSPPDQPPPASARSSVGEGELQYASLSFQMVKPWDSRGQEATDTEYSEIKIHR
Chain of Protein translocase subunit SecA (Escherichia coli (strain K12)) (P10408 whole entry): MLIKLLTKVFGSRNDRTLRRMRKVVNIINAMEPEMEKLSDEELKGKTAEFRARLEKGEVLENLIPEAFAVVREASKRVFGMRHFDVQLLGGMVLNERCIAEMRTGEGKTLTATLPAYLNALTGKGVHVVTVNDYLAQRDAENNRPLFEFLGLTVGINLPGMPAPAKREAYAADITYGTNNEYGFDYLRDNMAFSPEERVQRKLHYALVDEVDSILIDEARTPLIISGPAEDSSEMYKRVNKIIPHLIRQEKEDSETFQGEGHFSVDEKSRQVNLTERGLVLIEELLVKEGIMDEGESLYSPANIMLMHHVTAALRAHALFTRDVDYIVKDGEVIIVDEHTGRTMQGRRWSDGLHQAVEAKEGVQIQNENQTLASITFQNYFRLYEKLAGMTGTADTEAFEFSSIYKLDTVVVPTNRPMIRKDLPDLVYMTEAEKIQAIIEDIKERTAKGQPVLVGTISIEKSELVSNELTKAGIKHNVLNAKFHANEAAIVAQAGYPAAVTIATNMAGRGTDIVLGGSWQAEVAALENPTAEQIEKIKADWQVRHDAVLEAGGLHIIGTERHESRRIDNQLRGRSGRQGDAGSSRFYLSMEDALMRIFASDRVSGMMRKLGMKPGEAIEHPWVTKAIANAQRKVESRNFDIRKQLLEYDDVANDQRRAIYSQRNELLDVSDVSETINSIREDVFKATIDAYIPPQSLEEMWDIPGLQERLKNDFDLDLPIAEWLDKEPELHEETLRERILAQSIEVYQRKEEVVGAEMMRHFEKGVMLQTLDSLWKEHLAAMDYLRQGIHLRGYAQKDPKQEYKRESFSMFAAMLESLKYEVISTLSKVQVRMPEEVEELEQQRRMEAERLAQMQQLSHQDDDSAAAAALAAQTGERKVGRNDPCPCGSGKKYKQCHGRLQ

SMILES | Percent Effect [1] | Percent Effect [2] | Percent Effect [3] | Percent Effect [4] | Percent Effect (Trypanosoma cruzi) | Percent Effect [5] | Percent Effect [6] | Percent Effect (Homo sapiens) | Percent Effect [7] | Percent Effect [8] | Percent Effect [9]
COc1ccc(OC)c(CCNC(=O)NC(C)Cn2ccnc2)c1 (stereo unspecified) | -2.99% | 10.5% | -9.22% | -3.09% | -9.77% | -6.13% | 5.35% | 34.6% | -1.47% | 4.88% | -5.83%
COCCCNC(=O)CN(C)C(=O)c1cc(C)sc1C | -3.23% | -359% | 0.833% | 1.88% | -4.55% | -1.66% | 4.67% | 14.8% | 5.94% | 15.8% | -1.76%
Cc1occc1C(=O)N1CCC2(CCC2NC(=O)c2ccn(C)c2)CC1 (stereo unspecified) | -5.67% | 8.11% | 3.15% | -1.3% | 4.79% | -3.5% | 12% | -2.79% | 6.49% | 15.4% | 3.75%
CC(C)C(=O)N1CCCC(c2cc(C(F)F)n3ncnc3n2)C1 (stereo unspecified) | -6.98% | 4.05% | 6.16% | -5.54% | -4.94% | -6.73% | 4.21% | 18% | -3.23% | 1.3% | -0.33%
COCC1CC2(CCN(Cc3cnn(C)c3)CC2)CN1c1ncccn1 (stereo unspecified) | -2.97% | 13% | 0.218% | 12.7% | 7.38% | -5.52% | 11.7% | -19% | 7.53% | 18.5% | -2.6%
CNC(=O)N1CCc2cc(C(=O)N(C)C)c(NCC3CC3)nc2CC1 | -4.82% | 8.11% | -2.71% | 2.07% | -4.4% | -0.248% | 10.7% | 18.6% | 6.45% | 16.1% | -1.72%
c1cc2nccc(CC3CCCN(Cc4ncc[nH]4)CC3)c2cn1 (stereo unspecified) | -2.14% | 9.46% | 4.64% | 12.8% | 5.34% | -2.09% | 9.98% | 12.3% | 11.8% | 24.7% | -17.2%
Cc1nc(C2CCCN(C(=O)c3ccco3)C2)no1 (stereo unspecified) | -7.21% | 1.27% | 1.16% | -2.53% | -0.308% | -0.645% | 1.37% | 16% | 1.04% | -7.59% | -4.36%
CN(Cc1nccn1CC(F)(F)F)C(=O)c1ccc(F)cc1F | -4.89% | 5.26% | 5.36% | 6.23% | -5.16% | -5.92% | 12.8% | -12.9% | 6.38% | 7.79% | 3.79%
O=C(NCc1nnc2n1CCCC2)N(Cc1ccccc1F)C1CC1 | -2.88% | 5.41% | -1.8% | 0.0872% | -2.12% | -2.38% | 12.8% | 7.52% | 0.529% | 0% | -4.24%
O=C(NC1CC1)[C@@H]1CCO[C@@H]2CCN(C3CCOCC3)C[C@H]21 | -7.35% | 2.6% | 3.75% | 6.23% | 4.62% | 5.52% | 8.49% | -3.98% | 6.45% | 13.6% | 0.47%
